Assay results as given in PubChem BioAssay AID1159580 (chemical genetic matrix, 2015).
In all, about 5,500 compounds went through this assay and about 2,000 (36%) were called active. Another 18% or so got no clear call; they are omitted. No stated cut-off is given here; in the data, active means normalized growth mostly below about 0.91 (no sharp cut-off); inconclusive means no clear call, values can overlap the other calls; inactive means mostly above about 0.92. The list shows a part of the results.

Assay: chemical genetic growth profiling, strain panel (AID 1159580);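 further: tested at 20 µM; growth read once vehicle control cultures reached saturation at 30 °C; 1 = growth at the plate median or of vehicle wells; lower values mean less growth of the strain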
Details: S. cerevisiae deletion strains, growth OD

Measured: normalized growth

COc1ccc(-c2cc(=O)c3c(O)cc(O[C@H]4O[C@H](CO[C@@H]5O[C@@H](C)[C@H](O)[C@@H](O)[C@H]5O)[C@@H](O)[C@H](O)[C@H]4O)cc3o2)cc1
inactive: locus YAL013W, strain DEP1, active compounds read low 1.01 | locus YAL021C, strain ccr4, active compounds read low 1 | locus YAL026C, strain drs2, active compounds read low 1.03 | locus YAL030W, strain snc1, active compounds read low 1 | locus YBL061C, strain skt5, active compounds read low 1 | locus YBR009C, strain hhf1, active compounds read low 1 | locus YBR021W, strain FUR4, active compounds read low 1 | locus YBR023C, strain chs3, active compounds read low 1.01 | locus YBR171W, strain sec66, active compounds read low 1.01 | locus YBR229C, strain ROT2, active compounds read low 1 | locus YBR231C, strain swc5, active compounds read low 1.01 | locus YBR279W, strain paf1, active compounds read low 1 | locus YCL011C, strain gbp2, active compounds read low 1 | locus YCL016C, strain dcc1, active compounds read low 0.989 | locus YCL029C, strain bik1, active compounds read low 1.02 | locus YCL061C, strain MRC1, active compounds read low 1.01 | locus YCL069W, strain vba3, active compounds read low 0.968 | locus YCR088W, strain abp1, active compounds read low 1.01 | locus YDL005C, strain med2, active compounds read low 1 | locus YDL035C, strain GPR1, active compounds read low 1 | locus YDL040C, strain nat1, active compounds read low 1.01 | locus YDL074C, strain BRE1, active compounds read low 1.03 | locus YDL101C, strain DUN1, active compounds read low 1.03 | locus YDL185W, strain tfp1, active compounds read low 1.02 | locus YDL192W, strain arf1, active compounds read low 1.02 | locus YDR001C, strain nth1, active compounds read low 0.998 | locus YDR069C, strain doa4, active compounds read low 1.01 | locus YDR101C, strain arx1, active compounds read low 1.01 | locus YDR137W, strain rgp1, active compounds read low 1.02 | locus YDR159W, strain sac3, active compounds read low 1.02 | locus YDR162C, strain NBP2, active compounds read low 1.01 | locus YDR195W, strain ref2 1 | locus YDR297W, strain sur2, active compounds read low 0.998 | locus YDR318W, strain mcm21, active compounds read low 1.01 | locus YDR334W, strain swr1, active compounds read low 1 | locus YDR335W, strain msn5, active compounds read low 0.992 | locus YDR388W, active compounds read low 1.02 | locus YDR392W, strain spt3, active compounds read low 1 | locus YDR502C, strain sam2, active compounds read low 1.02 | locus YEL003W, strain gim4, active compounds read low 1.01 | locus YEL037C, strain rad23, active compounds read low 1.01 | locus YEL061C, strain CIN8 (second series), active compounds read low 0.995 | locus YEL061C, strain CIN8, active compounds read low 1 | locus YER015W, strain faa2, active compounds read low 1 | locus YER016W, strain bim1, active compounds read low 1 | locus YER110C, active compounds read low 1.02 | locus YER111C, strain swi4, active compounds read low 1 | locus YER155C, strain BEM2 (second series), active compounds read low 1.02 | locus YER155C, strain BEM2, active compounds read low 1.01 | locus YER167W, strain BCK2, active compounds read low 1.02 | locus YFR010W, strain ubp6, active compounds read low 1.01 | locus YGL078C, strain dbp3, active compounds read low 1.01 | locus YGL086W, strain mad1, active compounds read low 1.03 | locus YGL167C, strain pmr1, active compounds read low 0.995 | locus YGL173C, strain kem1, active compounds read low 1.02 | locus YGL227W, strain vid30, active compounds read low 1.01 | locus YGL240W, strain doc1, active compounds read low 1.02 | locus YGL248W, strain PDE1, active compounds read low 1.01 | locus YGL253W, strain hxk2, active compounds read low 0.986 | locus YGR078C, strain PAC10, active compounds read low 1.03 | locus YGR135W, strain pre9, active compounds read low 1.01 | locus YGR229C, strain SMI1, active compounds read low 1.02 | locus YGR252W, strain gcn5, active compounds read low 1.04 | locus YHR013C, strain ard1, active compounds read low 1.01 | locus YHR027C, strain rpn1, active compounds read low 0.998 | locus YHR030C, strain SLT2, active compounds read low 0.992 | locus YHR079C, strain IRE1 (second series), active compounds read low 1.01 | locus YHR094C, strain hxt1, active compounds read low 1.01 | locus YHR129C, strain ARP1, active compounds read low 1.01 | locus YHR142W, strain chs7, active compounds read low 0.983 | locus YHR200W, strain rpn10, active compounds read low 1.02 | locus YIL066C, strain RNR3, active compounds read low 1.01 | locus YIL073C, strain SPO22, active compounds read low 1.08 | locus YIL125W, strain kgd1, active compounds read low 1.02 | locus YIR030C, strain dcg1, active compounds read low 1.02 | locus YJL092W, strain hpr5, active compounds read low 0.997 | locus YJL095W, strain BCK1 (second series), active compounds read low 1 | locus YJL095W, strain BCK1, active compounds read low 1.05 | locus YJL115W, strain asf1, active compounds read low 1 | locus YJL129C, strain trk1, active compounds read low 1.01 | locus YJL134W, strain LCB3, active compounds read low 0.994 | locus YJL154C, strain vps35, active compounds read low 0.999 | locus YJL164C, strain tpk1, active compounds read low 0.991 | locus YJL166W, strain qcr8, active compounds read low 1 | locus YJL168C, strain set2, active compounds read low 1.02 | locus YJL187C, strain SWE1 (second series), active compounds read low 1.03 | locus YJL187C, strain SWE1, active compounds read low 1.01 | locus YJR043C, strain POL32, active compounds read low 0.972 | locus YKL009W, strain mrt4, active compounds read low 1.04 | locus YKL068W, active compounds read low 1.01 | locus YKL085W, strain MDH1 (second series), active compounds read low 0.999 | locus YKL085W, strain MDH1, active compounds read low 0.999 | locus YKL160W, strain elf1, active compounds read low 0.999 | locus YKL190W, strain CNB1, active compounds read low 0.994 | locus YKR001C, strain vps1, active compounds read low 1.04 | locus YKR026C, strain gcn3, active compounds read low 1 | locus YKR091W, strain srl3, active compounds read low 1 | locus YLL001W, strain dnm1, active compounds read low 0.969 | locus YLL026W, active compounds read low 1 | locus YLL041C, strain sdh2, active compounds read low 1.01 | locus YLR027C, strain aat2, active compounds read low 0.981 | locus YLR039C, strain RIC1, active compounds read low 1.06 | locus YLR058C, strain SHM2, active compounds read low 1.01 | locus YLR102C, strain apc9, active compounds read low 1.02 | locus YLR221C, strain rsa3, active compounds read low 1.01 | locus YLR258W, strain gsy2, active compounds read low 0.991 | locus YLR262C, strain YPT6 (second series), active compounds read low 0.988 | locus YLR262C, strain YPT6, active compounds read low 1.1 | locus YLR268W, strain sec22, active compounds read low 1.05 | locus YLR320W, strain mms22, active compounds read low 1.03 | locus YLR330W, strain CHS5, active compounds read low 1 | locus YLR342W, strain FKS1 (second series), active compounds read low 1.01 | locus YLR342W, strain FKS1, active compounds read low 0.996 | locus YLR357W, strain rsc2, active compounds read low 0.996 | locus YLR370C, strain arc18, active compounds read low 1 | locus YLR371W, strain rom2, active compounds read low 1.02 | locus YLR384C, strain iki3, active compounds read low 0.99 | locus YLR418C, strain cdc73, active compounds read low 0.994 | locus YML016C, strain PPZ1, active compounds read low 1 | locus YML032C, strain rad52, active compounds read low 0.998 | locus YML120C, strain ndi1, active compounds read low 1 | locus YML124C, strain tub3, active compounds read low 1.02 | locus YMR058W, strain fet3, active compounds read low 1 | locus YMR078C, strain ctf18, active compounds read low 1.02 | locus YMR125W, strain sto1, active compounds read low 0.958 | locus YMR129W, active compounds read low 0.999 | locus YMR205C, strain PFK2, active compounds read low 1 | locus YMR223W, strain ubp8, active compounds read low 1.01 | locus YMR231W, strain pep5, active compounds read low 1 | locus YMR307W, strain GAS1, active compounds read low 1.03 | locus YNL067W, strain RPL9B, active compounds read low 1.04 | locus YNL071W, strain lat1, active compounds read low 1.01 | locus YNL128W, strain TEP1, active compounds read low 1.02 | locus YNL209W, strain ssb2, active compounds read low 0.991 | locus YNL233W, strain BNI4, active compounds read low 1.04 | locus YNL248C, strain rpa49, active compounds read low 1.02 | locus YNL250W, strain rad50, active compounds read low 1.02 | locus YNL271C, strain bni1, active compounds read low 1.02 | locus YNL298W, strain CLA4, active compounds read low 1.02 | locus YNL307C, strain MCK1, active compounds read low 1.02 | locus YNL322C, strain KRE1 (second series), active compounds read low 1 | locus YNL322C, strain KRE1, active compounds read low 1 | locus YNR049C, strain mso1, active compounds read low 0.991 | locus YNR052C, strain pop2, active compounds read low 1.02 | locus YOL006C, strain TOP1, active compounds read low 1.15 | locus YOL012C, strain htz1 1.14 | locus YOL147C, strain pex11, active compounds read low 1.01 | locus YOR001W, strain rrp6, active compounds read low 1.02 | locus YOR061W, strain CKA2, active compounds read low 1 | locus YOR069W, strain VPS5, active compounds read low 1.01 | locus YOR070C, strain gyp1, active compounds read low 1.02 | locus YOR080W, strain dia2, active compounds read low 0.998 | locus YOR083W, strain WHI5, active compounds read low 1.01 | locus YOR106W, strain vam3, active compounds read low 0.988 | locus YOR136W, strain idh2, active compounds read low 1.03 | locus YOR144C, strain elg1, active compounds read low 1.01 | locus YOR184W, strain ser1, active compounds read low 1.01 | locus YOR265W, strain rbl2, active compounds read low 0.998 | locus YOR270C, strain vph1, active compounds read low 1.02 | locus YOR290C, strain snf2, active compounds read low 0.985 | locus YOR316C, strain cot1, active compounds read low 1.01 | locus YPL051W, strain arl3, active compounds read low 1.01 | locus YPL078C, strain atp4, active compounds read low 1.02 | locus YPL106C, strain sse1, active compounds read low 1.01 | locus YPL240C, strain hsp82, active compounds read low 0.995 | locus YPL241C, strain CIN2, active compounds read low 0.993 | locus YPR119W, strain clb2, active compounds read low 1.02 | locus YPR141C, strain kar3, active compounds read low 1.01 | locus YPR163C, strain tif3, active compounds read low 1.02 | locus YPR167C, strain met16, active compounds read low 1.01 | strain wtn01, active compounds read low 1.04
